Results published in PubChem BioAssay (NCATS).
Results filed as inconclusive are left out. The source made the active and inactive calls. Calls come from the whole dose curve; as a rule, active = well fitted inhibition curve with a large enough effect; inconclusive = small, poorly fitted or top-dose-only effect; inactive = flat fitted curve, though single readings scatter.

How the values were obtained:
Test in all cases: qHTS profiling for inhibitors of Plasmodium falciparum proliferation (AID 504749); note: nearly all actives have a fitted effect of over 60% in size
[1] = system: 3D7; details: P. falciparum in erythrocytes, SYBR Green DNA, 72 h; series mostly up to 12.8 µM
Outline: (§1)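 Quantitative HTS: compounds pinned into medium, infected erythrocytes added (0.3% parasitemia, 2.5% hematocrit), 72 h culture at 37 C under 5% CO2. Saponin/Triton lysis with SYBR Green I, overnight RT, then fluorescence read.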

[2] = system: ATS95; details: P. falciparum in erythrocytes, SYBR Green DNA, 72 h; series mostly up to 12.8 µM
Outline: as §1

[3] = system: CP185; details: P. falciparum in erythrocytes, SYBR Green DNA, 72 h; series mostly up to 12.8 µM
Outline: as §1

[4] = system: CP201; details: P. falciparum in erythrocytes, SYBR Green DNA, 72 h; series mostly up to 12.8 µM
Outline: as §1

[5] = system: CP237; details: P. falciparum in erythrocytes, SYBR Green DNA, 72 h; series mostly up to 12.8 µM
Outline: as §1

[6] = system: CP238; details: P. falciparum in erythrocytes, SYBR Green DNA, 72 h; series mostly up to 12.8 µM
Outline: as §1

[7] = system: CP262; details: P. falciparum in erythrocytes, SYBR Green DNA, 72 h; series mostly up to 12.8 µM
Outline: as §1

[8] = system: CP265; details: P. falciparum in erythrocytes, SYBR Green DNA, 72 h; series mostly up to 12.8 µM
Outline: as §1

[9] = system: CP266; details: P. falciparum in erythrocytes, SYBR Green DNA, 72 h; series mostly up to 28.7 µM
Outline: as §1

[10] = system: CP286; details: P. falciparum in erythrocytes, SYBR Green DNA, 72 h; series mostly up to 12.8 µM
Outline: as §1

[11] = system: CP305; details: P. falciparum in erythrocytes, SYBR Green DNA, 72 h; series mostly up to 12.8 µM
Outline: as §1

[12] = system: CP335; details: P. falciparum in erythrocytes, SYBR Green DNA, 72 h; series mostly up to 12.8 µM
Outline: as §1

[13] = system: DIV30; details: P. falciparum in erythrocytes, SYBR Green DNA, 72 h; series mostly up to 12.8 µM
Outline: as §1

[14] = system: Dd2; details: P. falciparum in erythrocytes, SYBR Green DNA, 72 h; series mostly up to 12.8 µM
Outline: as §1

[15] = system: ECU; details: P. falciparum in erythrocytes, SYBR Green DNA, 72 h; series mostly up to 12.8 µM
Outline: as §1

[16] = system: GB4; details: P. falciparum in erythrocytes, SYBR Green DNA, 72 h; series mostly up to 12.8 µM
Outline: as §1

[17] = system: HB3; details: P. falciparum in erythrocytes, SYBR Green DNA, 72 h; series mostly up to 12.8 µM
Outline: as §1

[18] = system: PAD; details: P. falciparum in erythrocytes, SYBR Green DNA, 72 h; series mostly up to 12.8 µM
Outline: as §1

[19] = system: PC26; details: P. falciparum in erythrocytes, SYBR Green DNA, 72 h; series mostly up to 12.8 µM
Outline: as §1

[20] = system: TAB109; details: P. falciparum in erythrocytes, SYBR Green DNA, 72 h; series mostly up to 12.8 µM
Outline: as §1

Measured: Potency

CN1CCCC[C@@H]1CCN1c2ccccc2Sc2ccc(S(C)=O)cc21 (stereo not given in full)
inactive: [1] | [2] | [3] | [4] | [5] | [6] | [7] | [8] | [9] | [10] | [11] | [12] | [13] | [14] | [15] | [16] | [17] | [18] | [19] | [20]

CN1[C@@H]2CC[C@H]1CC(OC(=O)[C@@H](O)c1ccccc1)C2 (stereo not given in full)
inactive: [1] | [2] | [3] | [4] | [5] | [6] | [7] | [8] | [9] | [10] | [11] | [12] | [13] | [14] | [15] | [16] | [17] | [18] | [19] | [20]

CC[C@@]12CCCN3CCc4c(n(c5ccccc45)C(=O)C1)[C@H]32
inactive: [1] | [2] | [3] | [4] | [5] | [6] | [7] | [8] | [9] | [10] | [11] | [12] | [13] | [14] | [15] | [16] | [17] | [18] | [19] | [20]
